HP1b binding inh – blocks HP1-beta chromodomain binding to methylated histone tails; P83916; AlphaScreen HP1-beta / biotin-H3K9me3 peptide binding; Potency, µM (titrated, usually from 114 µM), usual class: inhibitors; 390,000 compounds, 0.56% hits; AID 540317; further: nearly all actives have a fitted effect of over 70% in size
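Compound inhibition of the preformed complex between 50 nM HP1-beta and 50 nM biotinylated H3K9me3 peptide was read by AlphaScreen. Buffer was PBS pH 7.4 with 0.01% Tween-20. Incubations ran 30 min at room temperature, with 10 ug/mL donor/acceptor beads.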
PLK1 PBD block – inhibitors of human PLK1 polo-box domain binding | Plk1 PBD binding of FITC phosphopeptide, fluorescence polarization | 360,000 compounds, 2.8% hits | Potency, µM, actives largely listed as inhibitors; further: series mostly up to about 57 µM; nearly all actives have a fitted effect of over 65% in size
Target sequence (P53350 whole entry, looked up, the tested form may be a part): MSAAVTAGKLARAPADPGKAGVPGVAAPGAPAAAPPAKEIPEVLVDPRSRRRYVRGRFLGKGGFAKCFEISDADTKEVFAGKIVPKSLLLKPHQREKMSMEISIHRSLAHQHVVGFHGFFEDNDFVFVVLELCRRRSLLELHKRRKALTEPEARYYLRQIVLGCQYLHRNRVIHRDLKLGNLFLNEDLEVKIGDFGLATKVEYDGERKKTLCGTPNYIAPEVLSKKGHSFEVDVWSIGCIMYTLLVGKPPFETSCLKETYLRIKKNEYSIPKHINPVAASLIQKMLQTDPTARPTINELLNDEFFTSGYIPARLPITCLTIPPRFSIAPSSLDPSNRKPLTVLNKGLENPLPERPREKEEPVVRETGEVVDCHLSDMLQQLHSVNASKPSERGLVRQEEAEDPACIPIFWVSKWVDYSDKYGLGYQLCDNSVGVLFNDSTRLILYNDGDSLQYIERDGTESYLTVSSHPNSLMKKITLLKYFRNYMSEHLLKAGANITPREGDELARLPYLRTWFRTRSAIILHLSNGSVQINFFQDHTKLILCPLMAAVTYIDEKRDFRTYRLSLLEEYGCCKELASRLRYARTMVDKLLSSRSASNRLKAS
G9a inh – inhibitors of human histone lysine methyltransferase G9a; 350,000 compounds, 8.8% hits; G9a H3K9 monomethylation, AlphaScreen, 2 h; AID 504332; Potency, µM (highest dose often 102 µM), most hits filed as inhibitors; Q96KQ7; further: nearly all actives have a fitted effect of over 75% in size
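AlphaScreen read-out: biotin-H3K9 peptide (500 nM) methylation by 20 nM enzyme with 20 uM SAM, 2 h at room temperature after 15 min compound preincubation; anti-monomethyl H3K9 antibody plus donor/acceptor beads, 10 min dark.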
Sfp inh – blocks B. subtilis Sfp PPTase activity; Q9F4F7; Biochemical Sfp PPTase activity, qHTS; Potency, µM, hits mostly inhibitors; 310,000 compounds, 3.5% hits; AID 1490;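 further: the enzyme is Sfp with the accession as filed and its product quenches rhodamine fluorescence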
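Buffer: 50 mM Hepes-Na pH 7.6, 10 mM MgCl2, 0.01% Nonidet P-40, 0.01% BSA. Enzyme 15 nM, pre-exposed to compound 15 min; substrates then added and fluorescence change tracked over 30 min.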
JMJD2A Tudor inh – JMJD2A Tudor domain (human) inhibition; 390,000 compounds, 4.4% hits; AID 504339; O75164; Potency, µM (highest dose often 114 µM), usual class: inhibitors; AlphaScreen JMJD2A-Tudor / H3K4me3 peptide binding; further: nearly all actives have a fitted effect of over 50% in size
BAZ2B inh – inhibitors of human BAZ2B bromodomain | Q9UIF8 | AlphaScreen BAZ2B-H3K14Ac peptide displacement | Potency, µM (titrated, usually from 114 µM), most hits filed as inhibitors | 360,000 compounds, 4.4% hits; further: nearly all actives have a fitted effect of over 60% in size
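Complex of BAZ2B and biotin-H3K14Ac (50 nM apiece) forms over 30 min at RT, then faces library compounds up to 110 uM for another 30 min; AlphaScreen beads added, 20 min dark incubation, luminescence read.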
Each line names hits and unclear results; the compound was inactive in the other large screens; ! = not confirmed by another sample. A selection: hits, their analogues and other compounds. The true share with any hit is near 12%. The call rests on the fitted dose curve; in most records, active means well fitted curve in the direction sought with a large enough effect; inconclusive means small, poorly fitted or top-dose-only effect, or another doubt; inactive means no such curve, though single readings can be large; an effect the other way counts as inactive or inconclusive.

N=C(C[C@@H](O)COc1ccccc1-c1ccccc1)N1CCCCC1	none (no result: HP1b binding inh, PLK1 PBD block, G9a inh, JMJD2A Tudor inh, BAZ2B inh)
CCNC(=O)c1nc[nH]c1C(=O)NCC	JMJD2A Tudor inh 40µM
N=C1C2=C3Sc4ccccc4N3CCCC2=NN1c1cccc(S(=O)(=O)O)c1	PLK1 PBD block inconclusive, G9a inh inconclusive, Sfp inh 89.1µM, BAZ2B inh inconclusive
CCCCCCCCN1C(=O)C(O)=C(C(C)=O)C1c1ccccn1 (stereo not given)	G9a inh inconclusive
CC(C)c1nn2c(=O)cc(COC(=O)c3ccccc3NC(=O)c3cccc(Cl)c3)nc2s1	none (no result: PLK1 PBD block, Sfp inh)
CCOC(=O)c1c(C)n(C)c2ccc(O)c(CN3CCC(C)CC3)c12	G9a inh inconclusive
CN(C)c1ccc(CNCc2cccnc2)cc1	none (no result: G9a inh, Sfp inh, BAZ2B inh)
O=C(O)c1cc(N2CCCCC2)ccn1	JMJD2A Tudor inh 1.6µM (no result: G9a inh, Sfp inh, BAZ2B inh)
CCN(CC)C(=O)N1CCN(C)CC1	G9a inh 14µM!, JMJD2A Tudor inh 56µM, BAZ2B inh inconclusive
O=C(Nc1cccs1)N1CCN(c2ncccn2)CC1	PLK1 PBD block inconclusive, G9a inh 39.8µM
O=C(CSc1n[nH]c(=O)n1C1CC1)c1c[nH]c2ccccc12	none (no result: Sfp inh)
O=C(NC(=S)NNC(=O)c1ccco1)c1ccccc1	G9a inh 25µM
COc1cc(/C=C2/C(=N)N3C=CSC3=NC2=O)ccc1OCCCOc1c(C)cccc1C	Sfp inh inconclusive
Cc1nc(C)c(-c2ccc(SCC(=O)Nc3ccc(Cl)c(Cl)c3)nn2)s1	none (no result: PLK1 PBD block, Sfp inh)
CCN(CC)CCCN1C(=O)C(O)=C(C(=O)c2cc3cccc(OC)c3o2)C1c1ccncc1 (stereo not given)	G9a inh 50µM (no result: HP1b binding inh)
Cc1oc(-c2ccccc2Cl)nc1CS(=O)CC(=O)N1CCN(c2cccc(C(F)(F)F)c2)CC1 (stereo not given)	JMJD2A Tudor inh inconclusive (no result: PLK1 PBD block, Sfp inh)
COc1ccc(CN(Cc2ccccn2)S(=O)(=O)c2ccc(-n3cnnn3)c(OC)c2)cc1	G9a inh 50.1µM
Cc1ccc(NC(=O)CCC(=O)N/N=C/c2cccnc2)cc1	HP1b binding inh inconclusive, G9a inh inconclusive
O=C1CSC(=S)N1N=C1CCCCCC1	G9a inh inconclusive, Sfp inh 18µM
COc1cccc2cc(C(=O)C3=C(O)C(=O)N(CCN4CCOCC4)C3c3ccc(C)o3)oc12 (stereo not given)	G9a inh 31.6µM, BAZ2B inh inconclusive
COc1cccc(-c2coc3ccc(Br)cc3c2=O)c1	none (no result: HP1b binding inh, PLK1 PBD block, G9a inh, JMJD2A Tudor inh, BAZ2B inh)
COc1cc(C(=S)N2CCCCC2)ccc1O	PLK1 PBD block inconclusive, G9a inh 50µM, Sfp inh 45µM
NC(=O)c1cccc([N+](=O)[O-])c1	none (no result: Sfp inh)
COc1ccc(CC(=O)Oc2ccc(C)cc2Br)cc1OC	HP1b binding inh inconclusive, BAZ2B inh 50µM
CC[n+]1ccc(/C=C/c2c[nH]c3ccccc23)cc1	JMJD2A Tudor inh inconclusive (no result: G9a inh)
O=C1CC(c2ccco2)CC(O)=C1C=Nc1cc(Cl)ccc1Cl (stereo not given)	G9a inh 7.1µM, Sfp inh 50µM, JMJD2A Tudor inh inconclusive, BAZ2B inh 50µM
Cn1c(C(=O)N2CCCC2)cc2c(=O)n(C)c3ccccc3c21	none
CCN(CC)S(=O)(=O)c1ccc2c(c1)nc(CN(C)C(=O)c1cccc(Cl)c1)n2C	none (no result: PLK1 PBD block, Sfp inh)
CN(C)c1ccc(C=c2c3ccccc3n3c2c2c([n+]3C)CCCC2)cc1	HP1b binding inh inconclusive, JMJD2A Tudor inh 28.2µM (no result: G9a inh, Sfp inh, BAZ2B inh)
CC12CCC(C(=O)NCc3ccc4c(c3)OCO4)(CC1=O)C2(C)C (stereo not given)	PLK1 PBD block inconclusive
COC(=O)c1ccc(N2CCOCC2)c(NC(=O)c2ccco2)c1	none
CCCC1CC(=O)OC1(C)C(=O)CSc1n[nH]c(-c2ccccc2)n1 (stereo not given)	G9a inh 11µM, Sfp inh inconclusive (no result: HP1b binding inh, PLK1 PBD block, JMJD2A Tudor inh)
CN1CCN(c2ccc(NC(=S)NC(=O)c3cccc4c(Br)cccc34)cc2)CC1	G9a inh 6.3µM, BAZ2B inh inconclusive
CSc1ccc(/C=N/NC(=O)CN2CCN(Cc3ccccc3Cl)CC2)cc1	Sfp inh inconclusive
